Assay results from article PMC5540273 (PLoS ONE, 2017).

Legend:
Details in all cases: concentration: 1 μM, replicates: in singlicate; n = 1
[1] = system: EPHA2
[2] = system: EPHA3
[3] = system: EPHA4
[4] = system: EPHA5
[5] = system: EPHA6
[6] = system: EPHA7
[7] = system: EPHA8
[8] = system: EPHB1
[9] = system: EPHB2
[10] = system: EPHB3
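Further: KINOMEscan kinase panel screen.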

SMILES | %Inh [1] | %Inh [2] | %Inh [3] | %Inh [4] | %Inh [5] | %Inh [6] | %Inh [7] | %Inh [8] | %Inh [9] | %Inh [10]
Cc1ccc(NC(=O)Nc2ccc(Cl)cc2)cc1-c1ccc(C(=O)Nc2ccncc2)cc1 [GSK1398472] | 43% | 0% | 41% | 2% | 36% | 7% | 34% | 16% | 11% | 25%
CNC(=O)c1ccc(C)c(-n2c(C)cc(OCc3ccc(F)cc3F)c(Br)c2=O)c1 | 0% | 0% | 0% | 0% | 0% | 0% | 0% | 0% | 6% | 0%
Cc1ccc(NC(=O)Nc2ccccc2F)cc1-c1ccc(C(=O)Nc2ccncc2)cc1 [GSK1398477] | 31% | 17% | 40% | 14% | 31% | 19% | 52% | 27% | 12% | 22%
COc1ccc(CSc2nnc(-c3ccc4c(c3)CCO4)o2)cc1 | 0% | 1% | 18% | 0% | 6% | 0% | 0% | 0% | 0% | 12%
Cc1ccc(NC(=O)Nc2ccccc2)cc1-c1ccc(C(=O)Nc2ccncc2)cc1 [GSK1398471] | 17% | 4% | 32% | 0% | 15% | 5% | 36% | 11% | 13% | 15%
CCn1c(-c2c(N)noc2C)nc2cnccc21 [SB-737856] | 15% | 0% | 29% | 7% | 21% | 14% | 33% | 12% | 0% | 26%
Cc1nccc(-c2c(-c3ccc(F)cc3)ncn2CCCN2CCOCC2)n1.Cl [SB-282975] | 16% | 0% | 4% | 10% | 8% | 9% | 10% | 15% | 15% | 3%
COc1ccc(Nc2nccc(N3CCC(NC(=O)C(C)c4ccc(Cl)cc4)CC3)n2)cc1 (centres unmarked) [GSK1379812] | 7% | 5% | 0% | 0% | 0% | 0% | 9% | 34% | 71% | 1%
Fc1ccc(-c2nc3n(c2-c2ccncc2)CCS3)cc1 [GI98581] | 12% | 0% | 0% | 10% | 19% | 4% | 11% | 9% | 15% | 19%
O=C(Nc1n[nH]c2nc(-c3cccs3)c(Br)cc12)C1CC1 [SB-735297] | 0% | 0% | 1% | 0% | 17% | 0% | 8% | 0% | 0% | 0%
CC(C)c1cc(-c2ccc3c(N)n[nH]c3c2)nc(N)n1 [GSK2250882] | 17% | 11% | 16% | 0% | 17% | 3% | 8% | 17% | 0% | 29%
O=c1cc(N2CCOCC2)nc2n(Cc3ccccc3F)ccn12 [GSK2297428] | 21% | 0% | 5% | 0% | 0% | 3% | 9% | 5% | 0% | 7%
Cn1cncc1-c1cc2c(Nc3ccc(OCc4ccccc4)cc3)ncnc2cn1 [GW281179] | 13% | 0% | 6% | 0% | 14% | 9% | 11% | 21% | 0% | 25%
CCCCc1nn2ncccc2c1-c1ccnc(NC2CC2)n1 [GW684374] | 0% | 0% | 0% | 0% | 0% | 0% | 9% | 13% | 0% | 0%
CSc1ccc(-c2nc3n(c2-c2ccncc2)CCC3)cc1 [SKF-105561] | 0% | 5% | 14% | 0% | 0% | 9% | 0% | 0% | 0% | 8%
Cc1c(Cn2c(C)c(C)n3c(=O)cc(N4CCOCC4)nc23)cccc1C(F)(F)F [GSK2328680] | 17% | 0% | 1% | 0% | 0% | 4% | 7% | 0% | 0% | 2%
Cn1cnc2c(N)ncnc21 [SKF-97623] | 0% | 0% | 0% | 9% | 0% | 0% | 0% | 0% | 0% | 0%
